Measured values from PubChem BioAssay (NCATS).
“And” between values parts separate entries of the source, which are not always exact repeats. Equal entries are not always repeated. Results filed as inconclusive are left out. Where a call stands in place of a potency, no number is given. The source made the active and inactive calls. Calls follow the shape of the dose curve; as a rule, active = well fitted curve in the direction sought with a large enough effect; inconclusive = small, poorly fitted or top-dose-only effect, or another doubt; inactive = no such curve, though single readings can be large; an effect the other way counts as inactive or inconclusive.

Tested on: not listed separately
Experiment: qHTS of pediatric cancer cell lines to identify multiple opportunities for drug repurposing: Confirmatory screen for OHS-50 cells (AID 1347128);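 also: compound exposure lasted 48 h at 37 degrees C; nearly all actives have a fitted effect of over 55% in size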
Settings: OHS-50 osteosarcoma cells viability; series mostly up to 45.9 µM
How it was run: (§1)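 Cells (500-1,000/well) rested 5 h, then received compounds for 48 h; metabolically active cells were measured by CellTiter-Glo luminescence. Final concentrations spanned up to 46 µM (MIPE, 11-point) or 0.59 nM-46 µM (NPC, 8-point) in primary screens, 11-point in follow-ups.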
Potency is read from the fitted curve at half-maximal effect.

Row | SMILES | Potency
1 | Nc1nc(F)nc2c1ncn2[C@@H]1O[C@H](CO)[C@@H](O)[C@@H]1O | 0.414 µM (active)
2 | Cc1cccc(N(C)C(=S)Oc2ccc3ccccc3c2)c1 | inactive
3 | CC(C)C[C@H](NC(=O)[C@H](CCc1ccccc1)NC(=O)CN1CCOCC1)C(=O)N[C@@H](Cc1ccccc1)C(=O)N[C@@H](CC(C)C)C(=O)[C@@]1(C)CO1 | 0.208 µM (active)
4 | CCCCOc1ccc(CC(=O)NO)cc1 | inactive
5 | N=C(N)c1ccc(OCCCCCOc2ccc(C(=N)N)cc2)cc1 | inactive
6 | S=P(N1CC1)(N1CC1)N1CC1 | inactive
7 | CCOC(=O)c1ccc(C#Cc2ccc3c(c2)C(C)(C)CCS3)nc1 | inactive
8 | CNC(=O)c1cc(Oc2ccc(NC(=O)Nc3ccc(Cl)c(C(F)(F)F)c3)cc2)ccn1 | 18.5 µM (active)
9 | COC(=O)Nc1nc2ccc(C(=O)c3ccccc3)cc2[nH]1 | 2.93 µM (active)
10 | Nc1nc(N)nc(-c2cc(Cl)ccc2Cl)n1 | inactive
11 | CCC(=O)O[C@]1(C(=O)SCF)[C@H](C)C[C@H]2[C@@H]3C[C@H](F)C4=CC(=O)C=C[C@]4(C)[C@@]3(F)[C@@H](O)C[C@@]21C | inactive
12 | COc1cc(NCc2ccc3nc(N)nc(N)c3c2C)cc(OC)c1OC | 3.69 µM (active)

Tested on: not listed separately
Experiment: qHTS of pediatric cancer cell lines to identify multiple opportunities for drug repurposing: Confirmatory screen for SK-N-SH cells (AID 1347129);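 also: cells exposed to compound for 48 h before viability read; nearly all actives have a fitted effect of over 60% in size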
Settings: SK-N-SH neuroblastoma cell viability; series mostly up to 46.1 µM
How it was run: as §1

Row | SMILES | Potency
13 | Cc1cccc(N(C)C(=S)Oc2ccc3ccccc3c2)c1 | inactive
14 | CC(C)C[C@H](NC(=O)[C@H](CCc1ccccc1)NC(=O)CN1CCOCC1)C(=O)N[C@@H](Cc1ccccc1)C(=O)N[C@@H](CC(C)C)C(=O)[C@@]1(C)CO1 | 0.209 µM (active)
15 | CCCCOc1ccc(CC(=O)NO)cc1 | inactive
16 | N=C(N)c1ccc(OCCCCCOc2ccc(C(=N)N)cc2)cc1 | inactive
17 | O=C(NCC1CN(c2ccc(N3CCOCC3=O)cc2)C(=O)O1)c1ccc(Cl)s1 (stereo not drawn) | inactive
18 | CCOC(=O)c1ccc(C#Cc2ccc3c(c2)C(C)(C)CCS3)nc1 | inactive
19 | CNC(=O)c1cc(Oc2ccc(NC(=O)Nc3ccc(Cl)c(C(F)(F)F)c3)cc2)ccn1 | 20.9 µM (active)
20 | COC(=O)Nc1nc2ccc(C(=O)c3ccccc3)cc2[nH]1 | inactive
21 | Nc1nc(N)nc(-c2cc(Cl)ccc2Cl)n1 | inactive
22 | COc1cc([C@@H]2c3cc4c(cc3[C@H](O)[C@H]3COC(=O)[C@H]23)OCO4)cc(OC)c1OC | inactive
23 | CCC(=O)O[C@]1(C(=O)SCF)[C@H](C)C[C@H]2[C@@H]3C[C@H](F)C4=CC(=O)C=C[C@]4(C)[C@@]3(F)[C@@H](O)C[C@@]21C | inactive
24 | COc1cc(NCc2ccc3nc(N)nc(N)c3c2C)cc(OC)c1OC | 4.69 µM (active)

Target: N-terminal Xaa-Pro-Lys N-methyltransferase 1 (Homo sapiens) (UniProt Q9BV86)
Experiment: qHTS Assay for Inhibitors of N-terminal methyltransferase 1 (NTMT1): LOPAC validation of the NTMT1 SAHH-coupled ThioGlo3 Assay (AID 1347143);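 also: SAH from peptide methylation measured as thiol fluorescence via SAHH coupling and ThioGlo3; nearly all actives have a fitted effect of over 70% in size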
Settings: recombinant NTMT1, SAHH-coupled ThioGlo3 fluorescence; series mostly up to 114 µM
How it was run: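 Inhibition of NTMT1 methylation of peptide SPKRIA is followed by converting SAH with SAHH and labelling the released thiol with ThioGlo3. Plates are read at 340/450nm before and 30 min after reagent addition, both at room temperature.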

Chain of N-terminal Xaa-Pro-Lys N-methyltransferase 1 (Homo sapiens) (Q9BV86 whole entry, looked up): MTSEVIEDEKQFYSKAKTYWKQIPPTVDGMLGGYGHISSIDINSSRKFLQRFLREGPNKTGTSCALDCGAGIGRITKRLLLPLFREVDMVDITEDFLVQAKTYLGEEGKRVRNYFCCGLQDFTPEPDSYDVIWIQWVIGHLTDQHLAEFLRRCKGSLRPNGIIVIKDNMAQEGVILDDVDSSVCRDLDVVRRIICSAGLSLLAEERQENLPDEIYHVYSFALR

Row | SMILES | Potency
25 | N[C@@H](Cc1ccc(O)c(O)c1)C(=O)O | 50.1 µM (active)
26 | CCN1CCCC1CNC(=O)c1cc(S(N)(=O)=O)ccc1OC (stereo not drawn) | 56.2 µM (active)
27 | NC(=O)c1ccc2[nH]ccc2c1 | inactive
28 | NC(=O)c1cccc(N)c1 | inactive
29 | OCc1ccc(-c2nn(Cc3ccccc3)c3ccccc23)o1 | 28.2 µM (active)
30 | CC1=C(C(=O)O)N2C(=O)[C@@H](NC(=O)C(N)c3ccccc3)[C@H]2SC1 (stereo partly drawn) | inactive
31 | O=C(O)C1CCCN(CCC=C(c2ccccc2)c2ccccc2)C1 (stereo not drawn) | inactive
32 | CCCCS(=N)(=O)CCC(N)C(=O)O (stereo not drawn) | inactive

Target: Furin (Homo sapiens) (UniProt P09958)
Experiment: Furin counterscreen qHTS for Zika virus inhibitors (AID 1347149); also: nearly all actives have a fitted effect of over 70% in size
Settings: furin enzymatic counterscreen, fluorogenic substrate; series mostly up to 57.5 µM
How it was run: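 Fluorogenic cleavage of BOC-RVRR-AMC (2 microM final, Km ~15 µM) was monitored (ex 340, em 450 nm) at 37C after 15 min RT preincubation of 5 nM furin with compounds in HEPES pH 7.0 buffer with CaCl2 and Triton X-100. Percent inhibition was fitted to a 4-parameter Hill curve.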

Chain of Furin (Homo sapiens) (P09958 whole entry, looked up): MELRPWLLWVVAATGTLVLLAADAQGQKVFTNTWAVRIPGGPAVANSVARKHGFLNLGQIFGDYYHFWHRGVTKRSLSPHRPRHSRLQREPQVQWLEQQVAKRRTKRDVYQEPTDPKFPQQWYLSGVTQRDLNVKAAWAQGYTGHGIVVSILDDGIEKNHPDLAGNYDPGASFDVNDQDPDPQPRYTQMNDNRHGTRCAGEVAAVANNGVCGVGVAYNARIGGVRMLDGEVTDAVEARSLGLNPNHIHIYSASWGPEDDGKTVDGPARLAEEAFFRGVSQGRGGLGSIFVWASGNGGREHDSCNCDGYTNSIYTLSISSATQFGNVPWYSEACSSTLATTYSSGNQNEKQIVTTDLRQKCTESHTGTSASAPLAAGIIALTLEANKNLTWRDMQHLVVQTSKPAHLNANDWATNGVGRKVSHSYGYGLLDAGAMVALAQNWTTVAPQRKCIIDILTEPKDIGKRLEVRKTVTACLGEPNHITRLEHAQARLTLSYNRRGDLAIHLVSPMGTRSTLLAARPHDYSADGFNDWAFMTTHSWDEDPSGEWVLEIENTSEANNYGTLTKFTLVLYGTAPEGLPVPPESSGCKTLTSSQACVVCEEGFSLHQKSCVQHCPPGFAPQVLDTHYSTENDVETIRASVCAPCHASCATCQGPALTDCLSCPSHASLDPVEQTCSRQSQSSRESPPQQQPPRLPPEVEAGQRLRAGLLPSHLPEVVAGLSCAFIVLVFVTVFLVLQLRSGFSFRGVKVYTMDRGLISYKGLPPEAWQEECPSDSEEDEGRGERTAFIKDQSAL

Row | SMILES | Potency
33 | CCn1cc(C(=O)O)c(=O)c2cc(F)c(N3CCNCC3)cc21 | 17.1 µM (active)
34 | COc1c(N2CCNC(C)C2)c(F)cc2c(=O)c(C(=O)O)cn(C3CC3)c12 (stereo not drawn) | 24.1 µM (active) and 27.1 µM (active)
35 | OCc1ccc(-c2nn(Cc3ccccc3)c3ccccc23)o1 | 27.1 µM (active)
36 | CC(C)(Sc1cc(C(C)(C)C)c(O)c(C(C)(C)C)c1)Sc1cc(C(C)(C)C)c(O)c(C(C)(C)C)c1 | inactive
37 | O=C(O)c1cn(C2CC2)c2cc(N3CCNCC3)c(F)cc2c1=O | 24.1 µM (active)
38 | CCCc1nc(C)c2c(=O)[nH]c(-c3cc(S(=O)(=O)N4CCN(CC)CC4)ccc3OCC)nn12 | inactive
39 | CNC(=O)c1cc(Oc2ccc(NC(=O)Nc3ccc(Cl)c(C(F)(F)F)c3)cc2)ccn1 | inactive
40 | O=C(O)c1ccc(-n2nc(-c3ccccc3O)nc2-c2ccccc2O)cc1 | inactive
41 | COC(=O)Nc1nc2ccc(C(=O)c3ccccc3)cc2[nH]1 | inactive
42 | CNC1CCCN(c2c(F)cc3c(=O)c(C(=O)O)cn(C4CC4)c3c2OC)C1 (stereo not drawn) | 7.62 µM (active) and 24.1 µM (active)
43 | COc1cc(NCc2ccc3nc(N)nc(N)c3c2C)cc(OC)c1OC | 17.1 µM (active)

Tested on: Zika virus NS2B-NS3 protease (unlinked)
Experiment: Optimization of GU AMC qHTS for Zika virus inhibitors: Unlinked NS2B-NS3 protease assay (AID 1347151); also: nearly all actives have a fitted effect of over 80% in size
Settings: recombinant ZIKV NS2B-NS3 protease, fluorogenic AMC substrate; series mostly up to 52.5 µM
How it was run: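 Noncovalent complex of NS2B hydrophilic domain and NS3 protease domain, 25 nM final, in 10 mM Tris-HCl pH 8.0, 0.01% Tween 20. AMC fluorescence change over 15 min at room temperature was fitted to a 4-parameter Hill equation.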

Row | SMILES | Potency
44 | CCN1CCCC1CNC(=O)c1cc(S(N)(=O)=O)ccc1OC (stereo not drawn) | inactive
45 | OCc1ccc(-c2nn(Cc3ccccc3)c3ccccc23)o1 | 23.8 µM (active)
46 | Cc1ccc(S(=O)(=O)N[C@@H](Cc2ccccc2)C(=O)CCl)cc1 | inactive
47 | CC1=C(C(=O)O)N2C(=O)[C@@H](NC(=O)C(N)c3ccccc3)[C@H]2SC1 (stereo partly drawn) | inactive
48 | CCN(CC)CCn1c(=O)c(Cc2ccc(OC)cc2)nc2ccccc21 | inactive
49 | CCN(CC)CC#CCOC(=O)C(O)(c1ccccc1)C1CCCCC1 (stereo not drawn) | inactive
50 | O=C(O)C1CCCN(CCC=C(c2ccccc2)c2ccccc2)C1 (stereo not drawn) | inactive
51 | CNC(=O)c1cc(Oc2ccc(NC(=O)Nc3ccc(Cl)c(C(F)(F)F)c3)cc2)ccn1 | 9.87 µM (active)
52 | COC(=O)Nc1nc2ccc(C(=O)c3ccccc3)cc2[nH]1 | inactive
53 | CCCCS(=N)(=O)CCC(N)C(=O)O (stereo not drawn) | inactive
